# Experimental data from PubChem BioAssay (NCATS).
# “And” between values parts separate entries of the source, which are not always exact repeats. Identical values can stand only once. Inconclusive results are not listed. Values without a mark were called inactive. The source made the active and inactive calls. The call rests on the fitted dose curve; in most records, active means well fitted inhibition curve with a large enough effect; inconclusive means small, poorly fitted or top-dose-only effect; inactive means flat fitted curve, though single readings scatter.
# Legend:
# [1] = system: CRL-7250; assay: Cytotoxic Profiling of Annotated Libraries Using Quantitative High-Throughput Screening (AID 1296008); conditions: Five cell lines viability, CellTiter-Glo ATP luminescence, 48-72 h; max response: hits give low values
# How it was run: (§1)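 Compounds were pin-transferred onto cells and incubated 48 or 72 hr at 37 degree Celsius, 95% humidity. CellTiter-Glo was added, plates sat 10 min at room temperature, then ATP-coupled luminescence was imaged as the viability read-out.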
# [2] = system: HEK293; assay: as above; conditions: Five cell lines viability, CellTiter-Glo ATP luminescence, 48-72 h; max response: hits give low values
# How it was run: as §1
# [3] = system: KB-3-1; assay: as above; conditions: Five cell lines viability, CellTiter-Glo ATP luminescence, 48-72 h; max response: hits give low values
# How it was run: as §1
# [4] = system: MCC-13; assay: qHTS assay to identify novel small-molecules to repurpose for Merkel cell carcinoma treatment (AID 1296009); conditions: MCC and control cell lines, CellTiter-Glo viability, 72 h; series mostly up to 46 µM
# How it was run: (§2)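 Viability readout: ATP luminescence (CellTiter-Glo) after 72 hr drug exposure at 37 degree celsius. Dose-response format was 8 points for NPC and 11 points for MIPE; data normalized to in-plate controls.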
# [5] = system: NIH3T3; assay: Cytotoxic Profiling of Annotated Libraries Using Quantitative High-Throughput Screening (AID 1296008); conditions: Five cell lines viability, CellTiter-Glo ATP luminescence, 48-72 h; max response: hits give low values
# How it was run: as §1
# [6] = system: HaCat; assay: as above; conditions: Five cell lines viability, CellTiter-Glo ATP luminescence, 48-72 h; max response: hits give low values
# How it was run: as §1
# [7] = system: HACAT; assay: qHTS assay to identify novel small-molecules to repurpose for Merkel cell carcinoma treatment (AID 1296009); conditions: MCC and control cell lines, CellTiter-Glo viability, 72 h; at 44.8 µM (top of the series) unless noted
# How it was run: as §2
# [8] = system: HEK293T; assay: as above; conditions: MCC and control cell lines, CellTiter-Glo viability, 72 h; series mostly up to 44.8 µM
# How it was run: as §2
# Further: nearly all actives have a fitted effect of over 60% in size.
# On the % scale 0 is the no-effect control and ±100 the full control effect; potency means the concentration at half of the fitted maximal effect.
smiles,measurement,setting,value
CC(C(C)N1CC(=O)NC(=O)C1)N1CC(=O)NC(=O)C1 (centres undefined),outcome,[1],inactive
same,Potency,[2],1.66 µM (active)
same,max response,[3],-3.89%
same,Potency,[4],inactive
COc1cc(OC)cc(-c2ccc3ncc4ccc(=O)n(-c5ccc(N6CCNCC6)c(C(F)(F)F)c5)c4c3c2)c1,Potency,[1],10.5 µM (active)
same,Potency,[2],3.72 µM (active)
same,Potency,[5],14.8 µM (active)
O=C(Nc1cccc(Nc2ncc(Br)c(NCCc3cnc[nH]3)n2)c1)N1CCCC1,Potency,[1],4.18 µM (active)
same,Potency,[6],9.35 µM (active)
same,Potency,[3],1.32 µM (active)
same,Potency,[5],4.69 µM (active)
OC[C@H]1OC(O)C[C@@H](O)[C@H]1O (some centres undefined),outcome,[1],inactive
same,outcome,[6],inactive
same,max response,[3],2.18%
same,outcome,[5],inactive
same,outcome,[7],inactive
same,Potency,[8],inactive
same,Potency,[4],inactive
CC(=O)O[C@@]12CO[C@H]1C[C@H](O)[C@@]1(C)C(=O)[C@H](O)C3=C(C)[C@@H](OC(=O)C(O)[C@@H](NC(=O)OC(C)(C)C)c4ccccc4)C[C@@](O)([C@@H](OC(=O)c4ccccc4)[C@@H]21)C3(C)C (some centres undefined),max response,[1],-64.7%
same,max response,[2],-90.2%
same,Potency,[3],0.0526 µM (active)
same,max response,[5],-88.1%
CCCCCCCN(CC)CCCC(O)c1ccc(NS(C)(=O)=O)cc1 (centres undefined),max response,[1],0.839%
same,outcome,[6],inactive
same,max response,[3],-6.17%
same,max response,[5],-1.95%
same,outcome,[7],inactive
same,Potency,[4],inactive
CCNC(=O)c1cc2c(-c3cc(OCCN4CCCC4)c(Cl)cc3Cl)nc(N)nc2s1,Potency,[1],4.69 µM (active)
same,Potency,[2],0.418 µM (active)
same,Potency,[5],2.35 µM (active)
N#Cc1cc(NC(=O)Nc2nnc(-c3ccncc3)s2)ccc1-c1cn[nH]c1,max response,[1],-3.75%
same,outcome,[6],inactive
same,max response,[3],0.642%
same,max response,[5],-2.38%
same,outcome,[7],inactive
same,Potency,[8],inactive
same,Potency,[4],inactive
C#Cc1cccc(Nc2ncnc3cc(OCCOC)c(OCCO)cc23)c1,Potency,[1],14.8 µM (active)
same,Potency,[2],16.6 µM (active)
same,Potency,[5],20.9 µM (active)
same,Potency,[4],inactive
CC(N[C@H]1CCCC[C@H]1NC(=O)c1ccc(Cl)cc1)c1cccc2ccccc12 (some centres undefined),max response,[1],2.81%
same,outcome,[6],inactive
same,max response,[3],1.61%
same,max response,[5],-12.9%
same,outcome,[7],inactive
same,Potency,[4],inactive
C[C@@]12C(=O)OC(=O)[C@@]1(C)C1CCC2O1,Potency,[1],5.26 µM (active)
same,Potency,[6],26.4 µM (active)
same,Potency,[3],7.43 µM (active)
same,Potency,[5],13.2 µM (active)
COc1cc([C@@H]2c3cc4c(cc3[C@H](O)[C@H]3COC(=O)[C@@H]23)OCO4)cc(OC)c1OC,Potency,[1],0.296 µM (active)
same,max response,[6],4.88%
same,Potency,[3],0.235 µM (active)
same,Potency,[5],0.187 µM (active)
same,Potency,[4],0.662 µM (active)
C[C@H](NC(=O)C(C#N)=Cc1cccc(Br)n1)c1ccccc1,Potency,[1],5.26 µM (active)
same,Potency,[6],10.5 µM (active)
same,Potency,[3],4.69 µM (active)
same,Potency,[5],9.35 µM (active)
same,Potency,[4],inactive
O=C1CSC(=O)N1C(CCc1ccncc1)COc1ccc(-c2cccc([N+](=O)[O-])c2)cc1 (centres undefined),max response,[1],-33.8%
same,max response,[6],-30.8%
same,max response,[3],-6.99%
same,max response,[5],-3.92%
same,Potency,[4],inactive
CCCNS(=O)(=O)Nc1ncnc(OCCOc2ncc(Br)cn2)c1-c1ccc(Br)cc1,max response,[1],-8.99%
same,outcome,[6],inactive
same,outcome,[3],inactive
same,max response,[5],-4.31%
same,outcome,[7],inactive
same,Potency,[4],inactive
Cn1cc(C[C@@H](N)C(=O)O)c2ccccc21,Potency,[1],5.75 µM (active)
same,outcome,[6],inactive
same,max response,[3],4.82%
same,max response,[5],-2.88%
same,outcome,[7],inactive [at 17.4 µM]
same,Potency,[4],inactive
CCc1cc(C(C)=NOCc2ccc(C3CCCCC3)c(C(F)(F)F)c2)ccc1CN1CC(C(=O)O)C1,max response,[1],2.27%
same,outcome,[6],inactive
same,outcome,[3],inactive
same,max response,[5],-5.84%
same,outcome,[7],inactive
same,Potency,[4],inactive
CCn1c(=O)c2c(nc(C=Cc3ccc(OC)c(OC)c3)n2C)n(CC)c1=O,max response,[1],-2.94%
same,max response,[6],-8.26%
same,max response,[3],9.4%
same,outcome,[5],inactive
same,Potency,[4],inactive
CS(=O)(=O)N1CCc2c(-c3cnc(N)nc3)nc(N3CCOCC3)nc21,Potency,[1],0.935 µM (active)
same,Potency,[6],1.16 µM (active)
same,Potency,[3],4.61 µM (active)
same,Potency,[5],743 nM (active) and 1.84 µM (active)
same,Potency,[4],inactive
O=C(C=CC#Cc1cccc(NS(=O)(=O)c2ccccc2)c1)NO,Potency,[1],13.2 µM (active)
same,Potency,[6],11.8 µM (active)
same,Potency,[3],5.26 µM (active)
same,Potency,[5],10.5 µM (active)
same,Potency,[4],14.8 µM (active)
C=CC(=O)Nc1ccc2ncnc(Nc3ccc(OCc4cccc(F)c4)c(Cl)c3)c2c1,Potency,[1],14.6 µM (active)
same,Potency,[6],1.87 µM (active) and 580 nM (active)
same,Potency,[3],9.35 µM (active)
same,Potency,[4],3.72 µM (active)
